Bioassay records: PubChem BioAssay, The Scripps Research Institute Molecular Screening Center
MOR-DOR inv ag: inverse agonists of MOR-DOR heterodimerization, primary screen, cell-based, luminescence | inhibition, % at 9.3 µM | AID 504357, 2011 | cell-based MOR-DOR heterodimer luminescence, inverse agonism | 340,000 compounds, 0.21% hits | Mu-type opioid receptor (Homo sapiens) + Delta-type opioid receptor (Homo sapiens), …; in the data active means inhibition above about 22%, passing the limit was not always enough;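 further: 0% = cells with DMSO and 100% = wells without cells with DMSO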
Target sequence (P35372 whole entry, looked up): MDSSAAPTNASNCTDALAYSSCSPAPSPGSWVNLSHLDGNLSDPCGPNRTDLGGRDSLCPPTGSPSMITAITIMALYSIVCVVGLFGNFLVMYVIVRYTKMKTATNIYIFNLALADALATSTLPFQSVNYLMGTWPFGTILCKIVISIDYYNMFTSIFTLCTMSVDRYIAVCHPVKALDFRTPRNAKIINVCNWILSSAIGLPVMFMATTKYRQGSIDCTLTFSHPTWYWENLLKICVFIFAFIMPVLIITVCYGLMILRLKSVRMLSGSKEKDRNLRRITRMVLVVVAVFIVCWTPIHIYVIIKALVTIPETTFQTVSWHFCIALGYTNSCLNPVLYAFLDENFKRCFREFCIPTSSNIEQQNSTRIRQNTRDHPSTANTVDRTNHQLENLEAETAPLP
Target sequence (P41143 whole entry, looked up): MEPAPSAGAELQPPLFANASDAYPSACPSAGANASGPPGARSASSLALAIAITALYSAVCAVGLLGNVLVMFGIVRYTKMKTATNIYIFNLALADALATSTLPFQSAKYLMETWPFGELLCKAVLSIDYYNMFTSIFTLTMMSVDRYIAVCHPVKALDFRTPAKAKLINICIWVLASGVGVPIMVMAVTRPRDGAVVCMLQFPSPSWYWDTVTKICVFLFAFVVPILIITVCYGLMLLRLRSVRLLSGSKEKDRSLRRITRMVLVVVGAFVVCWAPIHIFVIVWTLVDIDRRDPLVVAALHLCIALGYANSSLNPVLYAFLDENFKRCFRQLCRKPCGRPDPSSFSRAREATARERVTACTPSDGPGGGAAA
HTR5A ag: HTR5A agonists in luminescence cell assay, primary screen, counter-screen for OPRM1-OPRD1 heterodimer agonist project, full-deck HTS; 5-hydroxytryptamine receptor 5A (Homo sapiens), P47898; cell-based; activation, % at 9.3 µM; 340,000 compounds, 0.61% hits; AID 504692, 2011; in the data active means activation mostly above about 9.5%, no sharp cut-off; inactive means mostly below about 7.6%;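 further: 0% = cells with vehicle only and 100% = reference agonist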
HTR5A inv ag: HTR5A inverse agonists in luminescence cell assay, primary screen, counter-screen for OPRM1-OPRD1 heterodimer inverse agonist project, full-deck HTS; HTR5A cell line, inverse agonism; AID 504634, 2011; 340,000 compounds, 0.083% hits; inhibition, % at 9.3 µM; 5-hydroxytryptamine receptor 5A (Homo sapiens), P47898; in the data active means inhibition mostly above about 23%, no sharp cut-off; inactive means mostly below about 18%;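 further: 0% = cells with DMSO and 100% = no-cell wells with DMSO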
OPRM1-OPRD1 ag: agonists of OPRM1-OPRD1 heterodimerization, primary screen, cell-based, luminescence. Mu-type opioid receptor (Homo sapiens) + Delta-type opioid receptor (Homo sapiens), …. cells. activation, % at 9.3 µM. 340,000 compounds, 0.3% hits. AID 504326, 2011;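 further: 0% = vehicle-treated cells and 100% = reference agonist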
OPRM1-D1 ag cf: agonists of MOR-DOR heterodimerization, confirmation, cell-based, luminescence | activation, % at 9.3 µM | 830 compounds, 45% hits | shares compounds with OPRM1-OPRD1 ag | AID 504904, 2011 | cells, luminescence complementation;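 further: 0% = vehicle-treated cells and 100% = reference agonist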
HTR5A ag counter: HTR5A agonists in cells, counter-screen for OPRM1-OPRD1 heterodimer agonist project, cell-based, luminescence | shares compounds with OPRM1-OPRD1 ag | HTR5A agonist counterscreen | 830 compounds, 8% hits | activation, % at 9.3 µM; in the data active means activation above about 17%;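 further: 0% = vehicle-treated cells and 100% = reference agonist response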
An asterisk follows results filed as active; i = inactive; . = no result shown. In the library only some 1.1% were active in any assay of this set; here they are far more common. Unless noted, no stated cut-off is given here; in the data, active means activation above about 18%; inactive means the rest.

SMILES	MOR-DOR inv ag	HTR5A ag	HTR5A inv ag	OPRM1-OPRD1 ag	OPRM1-D1 ag cf	HTR5A ag counter
O=C(CCNc1ccc(F)cc1)c1cc2ccccc2o1	-35.1	-2.6	6.8	7.7	.	.
C[C@@H](C[C@@H](O)[C@H](O)C(C)(C)O)[C@@H]1CC[C@]2(C)C3=CC[C@H]4C(C)(C)C(=O)CC[C@]4(C)[C@H]3CC[C@@]12C	-111.8	-3.1	8.2	19.2*	7.1	-0.4
COc1cc(OC)cc(C(=O)N2CCN(c3ccc(N4CCOCC4)nn3)CC2)c1	7.5	4.5	1.0	-1.4	.	.
COc1ccc(Cl)cc1NC(=O)Nc1ccc(C(=O)N2CCOCC2)cc1	8.8	1.8	-1.1	-1.6	.	.
Cc1cc2[nH]c3c(c[n+](C)c4ccccc34)c2cc1C	-97.8	-4.1	10.2	15.0	.	.
COCc1cc(CN2CCCC(C(=O)Nc3ccc(-c4ccco4)cc3)C2)ccc1OC (stereo not given)	8.7	3.8	-39.5	-1.6	.	.
COc1ccc(-c2nc(CS(=O)(=O)CC(=O)NCCCN3CCN(C)CC3)c(C)o2)cc1	9.8	0.8	0.6	-1.9	.	.
CC1CN(C)C(C)c2c1oc1ccc(N)cc21 (stereo not given)	-373.2	-3.4	-12.1	71.7*	58.4*	4.0
CCOC(=O)c1csc(NC(=O)c2ccc3c(c2)OCCO3)n1	4.0	0.3	-1.1	-0.7	.	.
O=C(NCCc1cccc(Cl)c1)c1ccc(OC2CCN(Cc3ccccn3)CC2)cc1	-324.4	3.7	-13.7	64.7*	0.4	-0.7
CN(C)CCCN(C(=O)c1ccc(S(=O)(=O)N2CCc3ccccc3C2)cc1)c1nc2c(F)cccc2s1	-351.1	-3.7	10.5	107.2*	-1.0	-2.4
Cc1cccc(NC(=S)NCC(c2cccnc2)N(C)C)c1 (stereo not given)	i	-1.4	4.9	218.3*	210.1*	-2.7
N=c1n(Cc2ccc(Cl)cc2)c2ccccc2n1CC(O)COc1ccccc1 (stereo not given)	i	14.3*	-40.7	94.1*	-1.8	0.2
Cc1ccccc1-n1c(=O)n(Cc2ccco2)c(=O)c2[nH]cnc21	12.4	-6.8	23.9	-2.8	.	.
CN(C)C(CNC(=O)C1CC(=O)N(Cc2ccccc2)C1)c1ccccc1 (stereo not given)	-250.1	-5.0	4.9	46.4*	59.1*	3.2
COc1ccc(N(CC(=O)Nc2ccccc2F)S(=O)(=O)c2ccc(OC)c(OC)c2)cc1	13.6	-4.6	10.2	-2.7	.	.
CCOC(=O)c1c(C)[nH]c(=S)c(C#N)c1-c1ccc(OC)cc1	12.7	-3.2	5.7	-2.0	.	.
C=CCN1N=C(c2ccc(NC(=O)c3ccccc3)cc2)CSC1=O	-284.6	3.4	19.2	55.5*	0.6	-4.2
COC(=O)c1cc(NC(=O)c2ccc(Cn3cc(Cl)cn3)o2)cc(C(=O)OC)c1	3.5	-3.6	15.1	-0.6	.	.
Cc1ccc(/C=N/n2c(C)n[nH]c2=S)o1	4.6	1.5	-3.5	-1.0	.	.
Cc1ccc2sc(N(CCCN(C)C)C(=O)c3ccc(S(=O)(=O)N(C)C4CCCCC4)cc3)nc2c1C	-162.5	-2.1	5.1	31.3*	49.5*	21.6*
CC(C)(C)OC(=O)C[C@H]1C/C=C\C[C@H](CC(=O)NCCO)C(=O)N[C@@H](Cc2ccccc2)COC1=O	-4.2	2.0	-12.3	0.8	.	.
CC(OC(=O)CC1Sc2ccccc2NC1=O)C(=O)N(C)Cc1ccccc1 (stereo not given)	4.8	4.2	-11.5	-0.9	.	.
CN(C)C(CNC(=O)CCc1nc2ccccc2s1)c1ccccc1 (stereo not given)	-266.8	4.5	-13.5	33.1*	0.4	0.3
Clc1ccc(C2[C@H]3CN(Cc4cccnc4)[C@H](c4ccccc4)C34CC2(c2cccnc2)C4)cn1 (stereo not given in full)	-311.3	-4.7	-12.8	53.9*	9.1	7.9
SMILES	MOR-DOR inv ag	HTR5A ag	HTR5A inv ag	OPRM1-OPRD1 ag	OPRM1-D1 ag cf	HTR5A ag counter
CC(=O)Nc1ccc(NC(=O)C(=O)NCC(c2ccco2)N2CCc3ccccc3C2)cc1 (stereo not given)	-134.5	8.0	-13.6	20.7*	22.5*	8.0
COc1ccc(CN2C(=O)C(CC(C)C)Nc3ncnc(N4CCN(c5ccccc5)CC4)c32)cc1 (stereo not given)	13.8	0.0	-16.1	-2.5	.	.
COc1ccccc1NC(=O)CSc1nc2n[nH]c(C)c2c(=N)n1-c1ccccc1Cl	-21.3	0.4	-3.3	4.0	.	.
CCc1cc2ccc(OC)cc2nc1SCC(=O)Nc1cc(C)on1	-99.0	1.1	-22.5	21.7*	12.0	19.8*
Cc1c(NC(=O)OCCNC(=O)COc2c(Cl)cccc2Cl)sc(=S)n1C	-8.5	1.2	-38.5	1.4	.	.
COC(=O)c1nc(-c2ccccc2)oc1N1CCOCC1	16.7	-0.6	-13.7	-3.2	.	.
CC(=O)CCC(=O)N1CCC(n2nccc2NC(=O)c2ccccc2C)CC1	-9.6	3.0	11.7	1.8	.	.
CC(C)[C@H](NC(=O)c1c(F)cccc1F)C(=O)Nc1cccc(Br)c1	-126.2	8.2	-31.9	21.9*	11.9	-0.4
COc1ccc(NC(=O)CC2C(=O)N(Cc3ccccc3)C(=S)N2CCN2CCOCC2)cc1 (stereo not given)	-5.3	1.4	-3.9	1.1	.	.
CCOC(=O)C1(CCOc2ccccc2)CCN(Cc2cnc(SC)nc2)CC1	-155.3	4.0	20.5	31.7*	1.8	-2.1
Cc1cc(C(=O)COc2cc(F)ccc2[N+](=O)[O-])c(C)n1CC1CCCO1 (stereo not given)	21.4	16.0	-40.6	-5.4	.	.
Cc1oc2c(C)c(O)ccc2c(=O)c1-c1cnn(-c2ccccc2)c1	-80.4	11.2	-30.8	18.5*	17.0	-1.0
Cn1c(SCC(=O)Nc2ccc(F)cc2)nc2c([nH]c3ccccc32)c1=O	-129.2	4.4	-12.3	25.0*	18.4*	5.0
CCN(CC)Cc1cc(Nc2c3ccccc3nc3c4ccccc4n(C)c23)cc(CN(CC)CC)c1O	i	1.7	-6.6	144.0*	148.6*	-2.5
CN(C)C(CNC(=O)CSC(=S)N1CCCC1)c1ccccc1 (stereo not given)	i	1.4	-5.3	195.0*	183.4*	-3.6
CCc1ccc(NC(=O)Nc2ccc3c(c2)N(C)C(=O)CS3)cc1	-487.7	3.6	-10.9	96.3*	55.0*	4.7
O=C(CNS(=O)(=O)c1ccccc1)OCc1cccc([N+](=O)[O-])c1	-5.6	-1.5	21.5	1.2	.	.
Nc1ccc(C(=O)OCC(=O)c2cccc([N+](=O)[O-])c2)cc1	18.8	-7.1	17.7	-2.9	.	.
CN(C)C(CNC(=O)c1cc2ccccc2oc1=O)c1ccccc1 (stereo not given)	-255.1	1.5	-2.4	31.1*	133.2*	-3.5
